# Screening results: PubChem, National Center for Advancing Translational Sciences (NCATS)
# MCF10A rerep: A quantitative high throughput screen for small molecules that induce DNA re-replication in MCF 10a normal breast cells | MCF 10A DNA re-replication, Hoechst nuclear intensity, 48 h | Potency, µM (doses to about 46.1 µM), usual class: activators | hit rate 2.9% among 350,000 | AID 624296, 2012; further: nearly all actives have a fitted effect of over 50% in size
# KB-3-1 tox: qHTS assay for MDR1-selective chemotherapeutics: Primary screen using the parental adenocarcinoma cell KB-3-1; hit rate 1.4% among 400,000; Potency, µM (titrated, usually from 46.1 µM), most hits filed as cytotoxic; AID 1347075, 2019; KB-3-1 viability, CellTiter-Glo ATP luminescence, 72 h; further: nearly all actives have a fitted effect of over 60% in size
#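 Parental KB-3-1 viability, qHTS format: 72 h compound exposure, 37 °C; CellTiter-Glo; media-only wells and DMSO plates as controls; concentration-effect fits on corrected data.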
# SW480 rerep: A quantitative high throughput screen for small molecules that induce DNA re-replication in SW480 colon adenocarcinoma cells; SW480 DNA re-replication, Hoechst DNA content imaging, 48 h; Potency, µM (highest dose often 46.1 µM), hits mostly activators; hit rate 1.8% among 340,000; AID 624297, 2012; further: nearly all actives have a fitted effect of over 55% in size
#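 DNA re-replication was detected as more nuclei of elevated Hoechst intensity after 48 hr exposure to compound (23 nL pinned per well of 250 cells).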
# ELG1 DNA repair: qHTS screen for small molecules that inhibit ELG1-dependent DNA repair in human embryonic kidney (HEK293T) cells expressing luciferase-tagged ELG1; HEK293T ELG1-luciferase reporter, luminescence, 16 h; DNA damage induced by 5-fluorouridine; Potency, µM (top dose mostly 46.1 µM), most hits filed as inhibitors; hit rate 2.3% among 330,000; AID 504467, 2011; further: nearly all actives have a fitted effect of over 55% in size
#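 Reporter activity after DNA damage by 5-fluorouridine is monitored. Compound-treated cells incubate 16 hr at 37 °C, then ONE-Glo is added for 30 min before luminescence reading.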
# KB-V1 cytotox: qHTS assay for MDR1-selective chemotherapeutics: Primary screen using the drug-selected MDR subline cells KB-V1. KB-V1 MDR cells viability, CellTiter-Glo, 72 h. Potency, µM (titrated, usually from 46.1 µM), hits mostly cytotoxic. hit rate 3.4% among 400,000. AID 1347076, 2019; further: nearly all actives have a fitted effect of over 60% in size
#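 Luminescent ATP read-out (CellTiter-Glo, 10 min) measures survival of drug-selected KB-V1 MDR cells after 72 h, 37 degrees C compound exposure. Medium: phenol-red-free DMEM, 10% FBS. Values from fitted concentration-response curves.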
# A number is an active result; n = inactive; u = inconclusive; x = no result given; [ ] = another dose, or the depositor's remark. Hits are enriched below; roughly 8.1% of the tested compounds scored in any of these assays. The call rests on the fitted dose curve; in most records, active means well fitted curve in the direction sought with a large enough effect; inconclusive means small, poorly fitted or top-dose-only effect, or another doubt; inactive means no such curve, though single readings can be large; an effect the other way counts as inactive or inconclusive.
SMILES,MCF10A rerep,KB-3-1 tox,SW480 rerep,ELG1 DNA repair,KB-V1 cytotox
Cc1ccc(OCC(=O)N2CCCCC2C)c([N+](=O)[O-])n1 (configuration not stated),n,n,n,n,n
COC(=O)c1cc(C)[nH]c2c(C)cc3nc4ccccc4c3c12,20.6µM,n,u,18.3µM,u
CCOC(=O)C(=O)N(C)c1c(CC)nc2c(OCc3ccccc3OC)cccn12,x,n,x,x,n
COc1cccc(N2[C@@H](CC(C)=O)c3ccc(/C=C/C(C)=O)cc3S2(=O)=O)c1,20.6µM,u,n,x,u
O=C(CCCOc1ccc(Cl)cc1Cl)NCCc1ccccn1,n,n,n,u,n
C=CCn1c(COc2ccccc2F)nnc1SCC(=O)c1c[nH]c2ccccc12,n,u,n,u,13µM
C/C(=N\Nc1cc(-c2ccccc2)nc(-c2ccc(Br)cc2)n1)c1cccc(N)c1,u,n,u,x,15µM
CC1CC(C)CN(S(=O)(=O)c2ccc(NC(=O)[C@@H]3CCCN3C(=O)c3cccs3)cc2)C1 (some centres not stated),n,n,n,n,n
C#CCN(C1CCCC1)S(=O)(=O)C=C,x,u,x,x,n
O=C(CCC(=O)Nc1ccc(Br)cc1)N/N=C/c1ccccc1O,n,u,u,u,u
CC1(C)Cc2c(C#N)c(NCCc3ccccc3)nc(-c3ccco3)c2CO1,15µM,u,6.5µM,n,u
O=C(c1ccc(Cl)cc1)N1CCC(O)(CSc2ccccc2)CC1,n,n,n,n,n
O=Cc1ccc(O)c2ncccc12,1.6µM,6.5µM,7.3µM,2.3µM,u
N#Cc1ccccc1OCC(=O)Nc1cccc(S(=O)(=O)N2CCCCCC2)c1,u,x,n,18µM,x
Nc1[nH]c(C(=O)c2ccccc2)c(-c2ccccc2Cl)c1C(=O)c1ccccc1,x,n,x,x,n
COC(=O)C1=C(C)NC(C)=C(C(=O)OC)C1c1ccc(C)o1,n,n,n,n,n
Cc1ccc(S(=O)(=O)Nc2ccc3cn[nH]c3c2)cc1C,n,n,n,n,n
CCOC(=O)C(C)(C)N(Cc1ccc(C)cc1)S(=O)(=O)c1ccc(Cl)c([N+](=O)[O-])c1,12µM,n,u,u,n
O=C(O)CSc1ncnc2nc[nH]c12,n,n,n,n,n
CSC1=C(C#N)C(C)C2=C(CC(C)(C)CC2=O)N1 (configuration not stated),n,u,n,u,23.1µM
Clc1ccc(OCc2nn3c(-c4ccncc4)nnc3s2)cc1,n,n,n,n,10µM
C[C@@]12C(=O)N(CC3CC3)CC(=O)N1[C@H](C1CC1)[C@@H]1C(=O)N(c3ccccc3)C(=O)[C@@H]12,n,n,n[9.22 µM],n,n
O=C(NC(c1ccc(Cl)cc1)c1c(O)ccc2ccccc12)c1ccccc1 (configuration not stated),u,u,u,n,20.6µM
C=CCn1c(C)cc(C(=O)COC(=O)c2ccc(N)c([N+](=O)[O-])c2)c1C,n,n,n,u,n
COc1cccc(CNC(=O)C2CCN(Cc3cc4ccccc4n3Cc3ccccc3)CC2)c1OC,x,u,x,x,n
SMILES,MCF10A rerep,KB-3-1 tox,SW480 rerep,ELG1 DNA repair,KB-V1 cytotox
O=C(Nc1ccc(N2CCOCC2)cc1)c1ccc(COc2ccccc2)cc1,n,n,n,u,n
O=C(O)C1CC=CCC1C(=O)N1CCN(c2nc(-c3ccccc3)c3ccccc3n2)CC1 (configuration not stated),9.2µM,n,u,n,n
CC(=O)c1cccc(S(=O)(=O)NCC(c2ccco2)N2CCCCC2)c1 (configuration not stated),n,n,n,0.581µM,n
CC(=O)c1ccc2c(c1)N(CCCN1CCN(CCO)CC1)c1ccccc1S2,n,x,u,x,x
CCCCCn1c(=O)[nH]c2cc(C(=O)Nc3ccc(F)c(F)c3)ccc2c1=O,x,n,x,x,u
Cn1cc(/C=N\NC(=O)C2COc3ccccc3O2)c2ccccc21 (configuration not stated),5.8µM,x,n,n,x
O=C(CCNS(=O)(=O)c1ccc(Cl)cc1)N1CCOCC1,n,x,n,n,x
CC(=O)NC(c1ccc(C(C)C)cc1)c1c(O)ccc2ccccc12 (configuration not stated),18µM,n,u,x,n
Cc1c(C(=O)N(CCO)Cc2ccccc2)oc2c(F)cccc12,0.73µM,n,n,u,n
C=CCn1c(O)c2ccc(C(=O)N=NC(=O)COc3ccccc3F)cc2c1O,n,n,n,n,n
COc1ccc(NC(=O)c2ccccc2)cc1NS(=O)(=O)c1ccc(F)cc1,n,n,n,n,n
Cc1ccc(C(=O)Nc2ccc(Cl)cc2C)c(Cl)c1,n,n,n,u,16µM
CC(=O)n1cc(C(C[N+](=O)[O-])SCCN)c2ccccc21 (configuration not stated),5.2µM,u,6.5µM,u,u
CC(=O)Nc1ccc(C2Sc3ccccc3NC3=C2C(=O)c2ccccc23)cc1 (configuration not stated),x,n,x,x,n
CCOC(=O)c1sc(NC(=O)CSc2ncn(-c3ccccc3)n2)nc1C,n,n,n,n,n
CC(=O)c1ccc(-c2cnc3c(NC=O)cc(-c4cccc(C(=O)N(C)C)c4)cn23)cc1,x,n,x,x,n
O=S(=O)(c1ccc(Cl)cc1)c1nc(-c2cccc(Br)c2)oc1NCc1ccccc1,x,u,x,x,16µM
c1cnc(N2CCN(c3ncnc4c3oc3ccccc34)CC2)nc1,x,x,x,n,x
CCN1CCN(Cc2ccc(NC(=O)c3cc(NC(=O)C(=O)c4c[nH]c5ccccc45)cc(OC)c3)cc2C(F)(F)F)CC1,u,u,u,n,u
CCOc1ccc(NS(=O)(=O)c2ccc(C(=O)N3CCN(C(C)=O)CC3)cc2)cc1,n,u,n,n,u
CC[C@]12c3[nH]c4ccc(Cl)cc4c3CCN1C(=O)[C@@H](CC(=O)NCCC1=CCCCC1)C[C@@H]2C(=O)N1CCN(C(=O)c2ccco2)CC1,u,n,n,16µM,n
CCc1cc(/C=C/c2ccnc3ccccc23)ccc1N(C)C,x,6.5µM,x,x,u
COc1cc(C(=O)O/N=C2/C=CC(=O)C(C)=C2C)cc(OC)c1OC,23µM,u,16µM,n,u
COc1cccc(-c2nc(SCc3cccc(Br)c3)n3[nH]c(=O)cc3n2)c1,x,n,x,x,u
CN(C)c1ccc(CNc2nc(-c3ccco3)nn2C(=O)c2cccc([N+](=O)[O-])c2)cc1,x,n,x,x,n
SMILES,MCF10A rerep,KB-3-1 tox,SW480 rerep,ELG1 DNA repair,KB-V1 cytotox
Cc1ccc(NC(=O)CSC2=C(C#N)C(c3ccco3)C3=C(CCCC3=O)N2)cc1 (configuration not stated),u,n,n[9.22 µM],u,n
CCN1C(=O)/C(=C\N2CCN(c3ccc(F)cc3)CC2)SC1=S,n,n,n,n,2.6µM
Cc1ccc(OCC(=O)Nc2ccc(-c3nc4ccc(C)cc4o3)cc2)cc1,x,n,x,x,n
COC(=O)c1[nH]c2ccccc2c1NC(=O)CN1CCC(C(N)=O)(N2CCCCC2)CC1,n,n,n,6.51µM,n
C[n+]1ccc(/C=C/c2cc[n+](C)c3ccccc23)c2ccccc21,x,u,x,x,n
CN1CCN(c2nc3c(c(=O)[nH]c(=O)n3C)n2CCSc2nnnn2-c2ccccc2)CC1,n,n,n,n,n
COc1cc(C(=O)NCC(=O)N2CCN(S(=O)(=O)c3cc(C)ccc3C)CC2)cc(OC)c1OC,u,3.3µM,8.2µM,n,u
